Screens from PubChem BioAssay.
Sampled rows, rich in hits. Any-hit rate of the full collection: about 11%.
VACV Venus inh: qHTS for Stage-Specific Inhibitors of Vaccinia Orthopoxvirus: Venus Reporter Primary qHTS; 0.46% of 330,000 active; AID 720580, 2013; Vaccinia virus Venus reporter expression, fluorescence; Potency, µM (highest dose often 36.5 µM), for the others: top-dose activity change, negative = inhibition, actives largely listed as inhibitors; calls by dose curve; tested in A549 cells; further: on the % scale 0 is the no-effect control and ±100 the full control effect; nearly all actives have a fitted effect of over 30% in size
HCV inhibitor: qHTS Assay for Inhibitors of Hepatitis C Virus (HCV) | Huh7.5.1 HCVcc-Cre infection, luciferase reporter, 44 h | Potency, µM (doses to about 41.8 µM), inactives show top-dose activity change, negative = inhibition, hits mostly inhibitors | 3.4% of 340,000 active | AID 651820, 2012; further: on the % scale 0 is the no-effect control and ±100 the full control effect
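Whole-lifecycle infectious HCVcc-Cre system; cells 1,000/well, compound then virus (~0.5 moi) added 4 h after plating, 44 h culture. Luciferase read 15 sec following 15 min substrate incubation, room temp.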
Vaccinia mCherry: qHTS for Stage-Specific Inhibitors of Vaccinia Orthopoxvirus: mCherry Reporter Primary qHTS. Vaccinia virus mCherry reporter infection, fluorescence. Potency, µM (series often up to 36.5 µM), without a hit: top-dose activity change, negative = inhibition, most hits filed as inhibitors. AID 720579, 2013. 0.63% of 310,000 active; calls by dose curve; tested in A549 cells; further: on the % scale 0 is the no-effect control and ±100 the full control effect; nearly all actives have a fitted effect of over 35% in size
Pf growth 96h: Primary qHTS for delayed death inhibitors of the malarial parasite plastid, 96 hour incubation; P. falciparum luciferase reporter growth, 96 h; Potency, µM (top dose mostly 28.7 µM), inactives show at the top dose activity change, negative = inhibition, usual class: inhibitors; 6.9% of 320,000 active; AID 504834, 2011; further: on the % scale 0 is the no-effect control and ±100 the full control effect
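Readout is luminescence from an integrated firefly luciferase in P. falciparum. Red cells, 2% hematocrit and 0.05% parasitemia final, were cultured with compound through two parasite generations (96 hours) at 37 C, 5% CO2.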
NS1 inh: qHTS Assay for Inhibitors of Influenza NS1 Protein Function; Potency, µM (highest dose often 46.1 µM), for inactives: top-dose activity, positive = more growth; 0.4% of 270,000 active; AID 2326, 2010; calls by dose curve; further: actives are rising curves; nearly all actives have a fitted effect of over 50% in size
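Read-out: OD600 growth recovery of NS1-expressing budding yeast. Cells grown overnight at 30C in -URA glucose medium, washed, resuspended and diluted 1:100 in 2% galactose assay medium, pH 6.0. Same strain lacking NS1 served as positive control.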
Pf growth 48h: Primary qHTS for delayed death inhibitors of the malarial parasite plastid, 48 hour incubation. P. falciparum luciferase growth in erythrocytes, 48 h. Potency, µM (titrated, usually from 28.7 µM), without a hit: top-dose activity change, negative = inhibition, usual class: inhibitors. 5.9% of 310,000 active. AID 504832, 2011; further: on the % scale 0 is the no-effect control and ±100 the full control effect
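Growth was read as firefly luciferase luminescence after a 48 h, 37 C, 5% CO2 exposure of compounds to reporter-bearing P. falciparum cultures (0.1% parasitemia, 2% hematocrit final) in Albumax-supplemented RPMI 1640.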
Starred values were filed as active, the others as inactive; i = inactive; ? = inconclusive; . = no result shown; [ ] = another dose, or the depositor's remark. Unless noted, the call rests on the fitted dose curve; in most records, active means well fitted inhibition curve with a large enough effect; inconclusive means small, poorly fitted or top-dose-only effect, or another doubt; inactive means no such curve, though single readings can be large or run the other way. Potency means the concentration at half of the fitted maximal effect.

SMILES	VACV Venus inh	HCV inhibitor	Vaccinia mCherry	Pf growth 96h	NS1 inh	Pf growth 48h
CC1CCCCN1CCCNc1c(C=O)c(=O)[nH]c2ccccc12 (stereo not drawn)	-7%	10%	-3%	-2%	16%	0%
O=C(NCC(=O)N(Cc1ccccc1)C(C(=O)NC1CCCC1)c1ccco1)c1ccco1 (stereo not drawn)	-15%	-3%	i	5.2µM*	-9%	-3%
CC(=O)N1CCc2cc(Br)cc(S(=O)(=O)NCc3ccc(Cl)cc3)c21	-8%	14%	?	-7%	5%	-6%
CCN(C(=O)CN1C(=O)/C(=C/c2ccccc2F)SC1=S)C1CCS(=O)(=O)C1 (stereo not drawn)	.	-1%	.	?	5%	-6%
COc1cnn(-c2ccccc2)c(=O)c1SCc1ccc(Cl)cc1Cl	-10%	-17%	-21%	?	-15%	?
O=C(NCCn1cc(SCc2ccc(Br)cc2)c2ccccc21)c1cccs1	-13%	.	-18%	.	.	.
COc1ccc(F)cc1S(=O)(=O)N1CCC(C(N)=O)CC1	13µM*	35%	?	.	-2%	3%
Cc1sc2ncnc(NCC(c3ccco3)N3CCCC3)c2c1C (stereo not drawn)	-17%	?	.	8.3µM*	2%	10µM*
CC[n+]1c(/C=C/Nc2ccccc2)oc2ccccc21	-25%	8%	?	?	-12%	?
CCc1c(C)nc(N)n2c(SCC(=O)Nc3ccccc3OC)nnc12	-3%	26%	-6%	10µM*	5%	-4%
O=C(O)Cn1c2ccccc2c2ccccc21	1%	4µM*	-15%	35%	-2%	1%
COc1ccc2[nH]c(=O)c(CN(Cc3cccs3)S(=O)(=O)c3c(C)ccc4nsnc34)cc2c1	.	11µM*	.	.	14%	.
CCc1ccccc1NC(=O)C1COc2ccccc2O1 (stereo not drawn)	-2%	18%	-15%	2.9µM*	1%	?
CC(/C=C1\SC(=S)N(CCC(=O)Nc2ccccc2O)C1=O)=C\c1ccccc1	-12%	.	-1%	?	18%	?
COc1ccc(S(=O)(=O)N2CCN(c3nc(-c4ccccc4)nc4ccccc34)CC2)cc1	-18%	.	-11%	.	.	.
CCOc1ccccc1C(C(=O)NC1CCCC1)N(Cc1ccco1)C(=O)CNC(=O)c1ccco1 (stereo not drawn)	-24%	12%	-6%	?	-11%	8.3µM*
COc1ccc2cc(CN(CC3CCCO3)S(=O)(=O)c3ccccc3)c(=O)[nH]c2c1 (stereo not drawn)	-19%	-9%	-18%	.	-8%	-16%
CC(=O)c1ccc(N2CCN(C(=O)C3CCCN(S(=O)(=O)c4ccc(Br)s4)C3)CC2)cc1 (stereo not drawn)	-15%	.	?	.	.	.
Cc1ccc(S(=O)(=O)N2CCOCC2)cc1NCC(=O)Nc1ccc(OC(F)(F)F)cc1	-1%	30%	i	.	.	.
COc1cc(OC)cc(C(=O)NNC(=O)c2ccc(S(=O)(=O)N(C)c3ccccc3OC)cc2)c1	.	-22%	.	0.083µM*	0%	-82%
CCOC(=O)N1CCN(C(=O)c2ccccc2NC(C)=O)CC1	-5%	3%	4%	6%	3%	-72%
COc1ccc(C2=NNC(=Nc3cc(S(=O)(=O)N(C)C)ccc3C)SC2)c(OC)c1	.	13µM*	.	-13%	3%	1.7µM*
COc1ccc(S(=O)(=O)N2CCCCCC2)cc1C(=O)N1CCN(c2ccccc2O)CC1	-21%	-10%	-24%	4.7µM*	.	2.3µM*
CC12CN3CCN(CC(C3)/C1=N/NC(N)=O)C2	-12%	13%	i	56%	-4%	?
Cc1cc(C(=O)NC2CCCc3ccccc32)no1 (stereo not drawn)	.	7%	.	-2%	-8%	-8%
SMILES	VACV Venus inh	HCV inhibitor	Vaccinia mCherry	Pf growth 96h	NS1 inh	Pf growth 48h
CC(C)CCN1CCNC(=O)C1CC(=O)NCCCN1CCOCC1 (stereo not drawn)	.	14%	.	0%	1%	16%
O=C(Nc1cccc(-c2cn3ccccc3n2)c1)c1cccs1	2%	9%	2%	83%	-22%	56%
COc1cccc(-n2c(=O)c3c4c(sc3n(Cc3ccc(F)cc3Cl)c2=O)CCCC4)c1	-18%	.	-24%	.	.	.
CCCCCCn1nc(C(=O)OCC(=O)c2c(N)n(C)c(=O)n(C)c2=O)c2ccccc2c1=O	-11%	?	i	13µM*	.	12µM*
COc1ccccc1N1CCN(C(=O)CCN2C(=O)c3cccc4cccc(c34)C2=O)CC1	3%	?	-5%	?	18%	-28%
CN(C)[C@@H]1C(=O)C(C(=O)NCN2CCCC2)=C(O)[C@@]2(O)C(=O)C3=C(O)c4c(O)cccc4[C@@](C)(O)C3CC12 (stereo partly drawn)	.	-5%[8.37 µM]	.	-6%	?	-4%
C#CCOCCOCCOCCNc1nc(N2CCOCC2)nc(N2CCN(C(=O)[C@H](Cc3ccc(O)cc3)n3cc([C@@H](N)CC(C)C)nn3)CC2)n1	0%	2%	-24%	12µM*	1%	5.2µM*
C[n+]1cccc(/C=N/NC(=O)CC23CC4CC(CC(C4)C2)C3)c1	-12%	7%	-5%	0.59µM*	-31%	?
Cc1ccc(-c2[nH]c(-c3ccc(Cl)cc3)nc2SCC(=O)NCC2CCCO2)cc1 (stereo not drawn)	-14%	16%	7%	9.3µM*	12%	?
O=C(Nc1cc(F)ccc1F)c1ccc(CN2CC(=O)N3CCCCC3C2=O)cc1 (stereo not drawn)	-18%	.	-16%	.	.	.
COc1ccc(F)cc1S(=O)(=O)N1CCN(C(=O)c2ccco2)CC1	-4%	15%	-16%	10µM*	2%	1%
COC(=O)C1=C(c2ccccc2OCc2ccccc2)C[C@@H]2CC[C@H]1N2C(=O)NCCN1CCOCC1	-11%	11%	-2%	4.7µM*	.	?
Cc1ccc(N=C(NO)c2nonc2N)c(C)c1	-16%	-6%	-5%	34%	-21%	11%
CCC(NC(=O)Nc1nnc(C(F)(F)F)s1)(C(F)(F)F)C(F)(F)F	2µM*	4.5µM*	3.5µM*	-44%	-238%	1.7µM*
CCn1c(=N)n(CC(O)COc2ccc(C)cc2)c2ccccc21 (stereo not drawn)	-14%	?	-14%	13µM*	1%	3.7µM*
COc1ccc(NC(=O)c2c(-c3ccccc3)c(-c3ccccc3)nn(C)c2=O)cc1OC	0%	.	4%	.	.	.
COC(=O)C1=C(c2cccc(C#N)c2)C[C@@H]2CC[C@H]1N2C(=O)NCc1ccc(F)cc1	-14%	28%	i	-8%	.	?
N=C(N)SCc1cn(-c2ccccc2)nc1-c1ccc(Br)cc1	?	?	11µM*	0%	6%	0%
Cc1ccc(CN2CCCn3nc(C(=O)NCCc4ccccc4Cl)cc3C2=O)cc1	-16%	.	-16%	.	.	.
